HSF1 inhib: HSF1 inhibition; 300,000 compounds, 0.77% hits; activity change, negative = inhibition, % at 7.5 µM (by protocol); AID 2098; NIH3T3-HGL HSE-luciferase, MG132-induced, luminescence 8 h; active compounds read low;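 active = more than half of replicate wells show activity change below -50%, luminescence cut by over half; inconclusive = some wells, but at most half, below -50%; inactive = no replicate well below -50%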;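 also: luciferase reports HSF-1 transcriptional activity via heat shock element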
S1P4 antag: blocks the human S1P4 receptor; 220,000 compounds, 0.26% hits; S1P4-expressing cells, antagonist mode, reporter read-out; O95977; inhibition, % at 4.98 µM; in the data active = inhibition above about 29%
Target sequence (O95977 whole entry, looked up): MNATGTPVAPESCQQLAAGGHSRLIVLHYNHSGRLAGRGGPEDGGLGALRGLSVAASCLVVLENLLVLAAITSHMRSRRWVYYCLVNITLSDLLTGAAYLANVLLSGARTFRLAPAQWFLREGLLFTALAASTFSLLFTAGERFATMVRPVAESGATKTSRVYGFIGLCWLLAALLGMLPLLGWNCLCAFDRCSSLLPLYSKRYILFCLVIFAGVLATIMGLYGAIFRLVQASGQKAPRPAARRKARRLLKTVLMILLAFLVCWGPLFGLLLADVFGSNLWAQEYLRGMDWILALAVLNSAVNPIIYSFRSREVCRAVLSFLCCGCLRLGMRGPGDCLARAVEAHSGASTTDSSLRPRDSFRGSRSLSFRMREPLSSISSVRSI
HSF-1 act: increases HSF-1 driven luciferase reporter signal. NIH3T3-HGL HSF-1 luciferase reporter, MG132, 8 h; 100% = twice DMSO control signal. activation, % at 9 µM. 300,000 compounds, 1.7% hits. AID 504408;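 active = mean replicate activation of at least 50% with a set share of replicates each reaching 50%; inconclusive = only one of those two conditions met; inactive = mean below 50% and too few replicates reaching it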
S1P4 ag: human S1P4 receptor agonism. S1P4-expressing cell line, agonist reporter assay. 220,000 compounds, 0.35% hits. AID 1509. O95977. activation, % at 4.98 µM; in the data active = activation above about 11%
Hsp70 act: transcriptional activators of Hsp70; 200,000 compounds, 0.04% hits; HeLa Hsp70 promoter luciferase reporter, luminescence; scaled: vehicle 0, proteasome-inhibitor control 100%; AID 1203; activation, % at 10 µM;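 active = activation above the mean across all tested compounds plus 3 SD, cutoff set per campaign, cut at about 5.5% in these data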
S1P3 antag: antagonists of human S1P3 receptor; Q99500; CHO S1P3 NFAT-BLA reporter, FRET fluorescence, antagonist mode; inhibition, % at 4.98 µM; 170,000 compounds, 0.27% hits;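 active = inhibition above the plate cutoff, the mean inhibition of test wells on that plate plus 3 SD, cut at about 28% in these data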;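 also: cells challenged with S1P at its EC80 of 0.8 µM; blue over green emission ratio from cleaved BLA substrate after 4 h stimulation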
A number is an active result; n = inactive; u = inconclusive; x = not tested or not shown. Shown are actives, neighbours in structure and some others; about 2.9% of the full set was active somewhere.

SMILES	HSF1 inhib	S1P4 antag	HSF-1 act	S1P4 ag	Hsp70 act	S1P3 antag
CO/N=C/c1ccc(Oc2ccc(C)cc2)nc1	n	n	n	n	n	x
CCc1nnc(NC(=O)Cc2ccc(Br)cc2)s1	n	n	n	n	n	n
Cc1cc(C)nc(NC(=S)Nc2ccccc2)n1	n	n	51.4	n	n	n
O=C(Nc1ccncc1)Nc1cccc(Cl)c1Cl	n	x	n	x	x	x
Cc1ccc(SCc2cc(=O)[nH]c(N3CCN(Cc4ccccc4)CC3)n2)cc1	n	n	n	n	n	n
COc1cccc2cc(/C(=N/O)c3ccccc3)oc12	n	n	n	n	n	n
CCn1nc(C)c(NC(=O)/C=C/c2cnn(C)c2)c1C	n	n	n	n	n	x
CCOC(=O)C(C(=O)OCC)C(Nc1cccc(Br)c1)c1ccccc1 (stereo not given)	n	n	203	n	n	x
CC1CN(C(=O)CCNC(=O)c2ccc(Cl)cc2)CC(C)O1 (stereo not given)	n	x	n	x	x	x
O=C(Nc1ccc2ccccc2c1)c1ccccc1F	n	x	56	x	x	x
CCOC(=O)c1c(C)[nH]c(C(=O)OCC(=O)Nc2sccc2C(N)=O)c1C	-75.5	x	n	x	x	x
O=C(O)c1ccc(N/N=C/c2ccc3c(c2)OCO3)cc1	-71	n	n	n	n	n
OC(CN1C2=NCCN2c2ccccc21)c1ccccc1 (stereo not given)	n	n	n	n	n	n
CC(=C\c1ccccc1)/C=C1/SC(=S)N(CCC(=O)Nc2ccccn2)C1=O	-91	n	n	n	n	n
O=C(NCc1cccnc1)C(=O)N/N=C/c1ccccc1[N+](=O)[O-]	n	n	n	n	n	n
O=c1c2ccccc2oc2ccc(-c3ccc4[nH]ccc4c3)cc12	n	x	n	x	x	x
O=C(COC(=O)/C=C/c1ccc(Br)o1)NCCCN1CCCC1=O	n	n	65	n	n	n
Cc1cc(=O)n2nc(-c3ccc(C(F)(F)F)cc3)sc2n1	-69.7	n	n	n	n	x
N=C1C(c2nc3ccccc3s2)=C(O)CN1C1CCCCC1	n	n	54	n	n	n
COc1cc(C(=O)N2CCN(C)C(C)C2)ccc1OC1CCN(C(C)=O)CC1 (stereo not given)	n	x	n	x	x	x
C=CCSc1nnc(NC(=O)c2c(CC)noc2C)s1	n	x	n	x	x	x
COc1cccc(-c2nnc(SCc3nc4ccccc4s3)n2C)c1	n	n	64	n	n	x
CN(C)c1ccc(N=Nc2nc3ccccc3n2C)cc1	-83	n	n	n	x	n
O=C(NCCCN1CCOCC1)c1ccccc1NS(=O)(=O)c1cc([N+](=O)[O-])ccc1Cl	n	n	n	n	n	n
COc1ccc(C(C(=O)NC2CCCCC2)N(C(=O)CCCC(=O)Nc2ccccn2)c2ccc3c(c2)OCCO3)cc1 (stereo not given)	n	n	n	n	n	x
SMILES	HSF1 inhib	S1P4 antag	HSF-1 act	S1P4 ag	Hsp70 act	S1P3 antag
Cc1ccc(CNC(=O)CS(=O)(=O)Cc2nc(-c3ccccc3F)oc2C)cc1	n	x	57.0	x	x	x
O=C(c1ccc(-c2cc(Cl)ccc2Cl)o1)N1CCOCC1	n	n	n	n	n	n
CN(CC(=O)Nc1c(Cl)cccc1Cl)C(=O)Cc1ccc2c(c1)CCC2	n	x	n	x	x	x
CC1(c2nnc(-c3ccc(F)cc3)o2)CC(c2ccc([N+](=O)[O-])cc2)=NO1 (stereo not given)	n	x	n	x	x	x
Cc1cccn2cc(COc3cccc([N+](=O)[O-])c3)nc12	n	n	n	n	n	n
COc1ccc(-c2[nH]ncc2-c2ccc(Cl)cc2)c(O)c1	n	n	n	n	n	n
Cn1nc(C(F)(F)F)c(C(=O)Nc2ccc(C(F)(F)F)cc2)c1Cl	n	n	n	n	n	x
Clc1ccc(SCc2nc3ccccc3[nH]2)cc1	n	n	55.9	n	n	x
COc1ccc(NC(=O)c2cc3c(=O)n(C)c4ccccc4c3s2)cc1OC	n	n	n	n	n	n
CCCNC(=O)COc1ccc2c(=O)c(Oc3ccccc3F)coc2c1	-70	n	n	n	n	n
Cc1ccc(O)c(C2=Nc3ccccc3N=C(c3cccs3)C2)c1	n	n	n	n	n	n
O=C(/C=C/c1ccc(Br)o1)NCCCN1CCOCC1	-66	n	n	n	n	n
[O-][n+]1onc2c3cc(-c4ccccc4)nnc3ccc21	n	n	n	n	n	x
CCCCn1c(SCC(N)=O)nc2ccc(N3CCOCC3)cc2c1=O	n	n	n	n	n	x
CCc1ccc(CN(C)C(=O)CCc2nc3ccccc3n(-c3ccc(OC)cc3)c2=O)cc1	n	n	70	n	n	n
C=CCN(CC(=O)NC1CCCC1)C(=O)C(=O)Nc1ccc2c(c1)OCCO2	n	x	n	x	x	x
CCCc1ccc(OCc2nc(-c3ccc(NC(=O)c4cccs4)cc3)no2)cc1	n	n	58.0	n	n	n
CC(=O)Nc1ccc(Cc2ccncc2)cc1	-69	n	n	n	n	n
COc1cc(C(=O)NCc2nnc(SCC(=O)Nc3cc(C)cc(C)c3)o2)cc(OC)c1OC	-56	n	n	n	n	x
CCC(C)n1c(C)nc2c(c1=O)c1nc3ccccc3nc1n2-c1ccc2c(c1)OCCO2 (stereo not given)	x	x	x	x	x	n
O=C(NCCCn1ccnc1)/C(=C/c1ccco1)NC(=O)c1ccccc1	n	n	62	n	n	x
O=[N+]([O-])c1ccc(O)c(/C=N/n2c(-c3ccccc3)n[nH]c2=S)c1	n	x	n	x	x	x
CCc1ccc(NC(=O)CSC2=C(C#N)C(c3ccc4c(c3)OCO4)CC(=O)N2)cc1 (stereo not given)	n	n	64	n	n	x
CCOc1ccc(-n2c(C)c(C(C)=O)c(C(C)=O)c2C)cc1	n	n	n	n	n	x
O=C(NCc1ccccc1)C1CCCN(S(=O)(=O)c2cccc3nsnc23)C1 (stereo not given)	-72.2	x	n	x	x	x
SMILES	HSF1 inhib	S1P4 antag	HSF-1 act	S1P4 ag	Hsp70 act	S1P3 antag
Cc1ccc(NC(=O)CSc2cn[nH]n2)cc1	n	x	n	x	x	x
CCCc1ccc(OCc2nc(-c3ccc(NC(=O)c4ccco4)cc3)no2)cc1	n	n	n	n	n	n
Cc1ccc(C(=O)NC(=S)NNC(=O)c2ccccc2O)cc1	n	x	n	x	x	x
O=C(O)C1CCCCC1C(=O)Nc1cccc(C(=O)N2CCCCC2)c1 (stereo not given)	-56	n	n	n	n	n
CCN(CC(=O)Nc1cccc(OC)c1)CC(=O)Nc1ccc(Br)c(C)c1	n	x	55.0	x	x	x
COc1ccc(C2C(C(C)=O)=C(O)C(=O)N2c2ccc(C)cc2)cc1 (stereo not given)	n	x	61	x	x	x
O=C(Nc1ccc(Cc2ccncc2)cc1)c1cccc([N+](=O)[O-])c1	n	n	n	n	n	n
CCOc1ccccc1CNC(=O)CCn1ccc2cc(S(=O)(=O)N3CCCCC3)ccc21	-73.3	x	n	x	x	x
CCNC(=S)N1CCN(S(=O)(=O)c2cccc(C(F)(F)F)c2)CC1	n	n	72	n	n	n
O=C(Nc1cccc([N+](=O)[O-])c1)c1cc2ccccc2cc1O	n	n	n	n	x	n

Screening results: PubChem BioAssay, several laboratories
